# Compound activity from PubChem.
# Gal4-VP16 FLuc – inhibits Gal4-VP16 luciferase reporter, ROR gamma counter-screen; Drosophila S2 Gal4-VP16 UAS-luciferase, luminescence, 20 h; hit rate 3.5% among 310,000; Potency, µM (top dose mostly 53.6 µM), for the others: at the highest dose activity, negative = inhibition, hits mostly inhibitors;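 note: Gal4-VP16 expression switched on by copper sulfate through the metallothionein promoter; nearly all actives have a fitted effect of over 50% in size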
# Tau fluor cs – counter-screen for tau fibril formation inhibitors; tau K18 P301L Alexa594 fluorescence, heparin fibrillization; Potency, µM (highest dose often 57.7 µM), for inactives: top-dose activity change, negative = decrease; hit rate 0.93% among 280,000; AID 1463; note: nearly all actives have a fitted effect of over 55% in size
#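 Human tau K18 P301L (15 uM unlabeled, 0.24 uM Alexa 594-labeled) in 100 mM sodium acetate pH 7 with 20 uM heparin, 6 hr at 37 C. ThT 30 uM added, 1 hr ambient; Alexa 594 FP and total fluorescence read at 555/632 nm.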
# Tau FP inhib – inhibitors of human tau fibril formation; P10636; K18 P301L tau heparin fibrillization, Alexa594 FP, 6 h; Potency, µM (top dose mostly 57.7 µM), inactives show top-dose activity, negative = inhibition, most hits filed as inhibitors; hit rate 0.39% among 280,000; note: nearly all actives have a fitted effect of over 55% in size
# Target sequence (P10636 561-689 P618L limits assumed): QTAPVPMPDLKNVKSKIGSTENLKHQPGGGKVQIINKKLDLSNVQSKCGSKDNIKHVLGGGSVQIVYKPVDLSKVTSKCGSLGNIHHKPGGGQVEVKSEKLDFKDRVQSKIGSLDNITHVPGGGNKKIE
#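 Heparin (20 uM) drove fibril formation of recombinant tau K18 P301L, 15 uM unlabeled with 0.24 uM Alexa 594 label, for 6 hr at 37 C in 100 mM sodium acetate pH 7. Fluorescence polarization (555/632 nm) read 1 hr after 30 uM ThT.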
# Tau fibril ThT – blocks human tau fibril formation measured by thioflavin T. P10636. recombinant tau K18 P301L, heparin-induced fibrillization, ThT fluorescence. Potency, µM (top dose mostly 57.4 µM), inactives show top-dose activity, negative = inhibition, usual class: inhibitors. hit rate 2.1% among 270,000. AID 1460; note: nearly all actives have a fitted effect of over 55% in size
#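 ThT emission at 510 nm, taken 1 hr after adding 30 uM dye, quantifies aggregates formed when 20 uM heparin acts on human tau K18 P301L for 6 hr at 37 C.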
# RORgamma inh – inhibitors of mouse ROR gamma transcriptional activity | Potency, µM (titrated, usually from 53.6 µM), without a hit: at the top dose activity change, negative = inhibition, hits mostly inhibitors | P51450 | hit rate 5.4% among 310,000 | Drosophila S2 Gal4-RORgamma UAS-luciferase reporter, 20 h; note: nearly all actives have a fitted effect of over 60% in size
#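 Read-out: Photinus luciferase luminescence; inhibitors lower reporter signal. Insect Schneider cells with Gal4-ROR gamma fusion under metallothionein promoter, UAS reporter; 700 uM final copper sulfate induction, 20 hr, ambient temperature.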
# Starred values were filed as active, the others as inactive; ? = inconclusive; nt = no result shown; [ ] = another dose, or the depositor's remark. Sampled rows, rich in hits. Any-hit rate of the full collection: about 7.3%. Calls come from the whole dose curve; as a rule, active = well fitted curve in the direction sought with a large enough effect; inconclusive = small, poorly fitted or top-dose-only effect, or another doubt; inactive = no such curve, though single readings can be large; an effect the other way counts as inactive or inconclusive. % is set by controls: 0 for no effect and ±100 for the full control effect; potency is the fitted concentration of half-maximal effect.
SMILES,Gal4-VP16 FLuc,Tau fluor cs,Tau FP inhib,Tau fibril ThT,RORgamma inh
CC(C)(C)OOC(=O)c1ccccc1,-7%,nt,nt,nt,-18%
C=CC(C)(C)c1c2c(c(O)c3c(=O)c4ccc(O)c(O)c4oc13)C=CC(C)(C)O2,?,16µM*[quencher],?,?,?
CN1CCC(O)(c2cccs2)C(C(=O)c2cccs2)C1 (configuration not stated),3.2µM*,nt,nt,nt,4µM*
CCCCn1c(-c2nn(C)cc2Cl)n[nH]c1=S,?,0%,4%,-8%,13µM*
NC(N)=NN=C(/C=C/c1ccc([N+](=O)[O-])o1)/C=C/c1ccc([N+](=O)[O-])o1,?,nt,nt,nt,5µM*
N#CC(C#N)=Cc1ccc([N+](=O)[O-])c(O)c1,?,?,?,25µM*,?
C[C@@H]1O[C@@H](O[C@H]2CC[C@]3(C=O)C4CC[C@]5(C)[C@@H](C6=CC(=O)OC6)CC[C@]5(O)[C@@H]4CC[C@]3(O)C2)[C@H](O)[C@H](O)[C@H]1O (some centres not stated),-6%,-7%,1%,-5%,0%
Cc1ccc(N2C(=O)NC(=O)/C(=C\C=C\c3ccco3)C2=O)cc1,5.6µM*,?,13µM*,nt,?
C[C@H]1O[C@@H](O[C@H]2[C@@H](O)C[C@H](O[C@H]3[C@@H](O)C[C@H](O[C@H]4CC[C@]5(C)C6CC[C@]7(C)[C@@H](C8=CC(=O)OC8)CC[C@]7(O)C6CC[C@@H]5C4)O[C@@H]3C)O[C@@H]2C)C[C@H](O)[C@@H]1O (some centres not stated),-12%,-1%,4%,?,2.5µM*
COc1ccc(/C=C/C(=O)Nc2ccc(C)cc2)cc1,nt,-22%,?,12%,nt
C/C(=C\c1ccc(N(C)C)cc1)[N+](=O)[O-],22µM*,14µM*[quencher],-6%,13µM*,7.1µM*
CC[C@@H]1CN2CCc3cc(OC)c(OC)cc3[C@@H]2C[C@@H]1C[C@H]1NCCc2cc(OC)c(OC)cc21,-95%,-1%,-2%,0%,1.1µM*
COc1ccc(C(=O)N2CCOCC2)cc1S(=O)(=O)N1CCC(C)CC1,-4%,2%,-3%,0%,-15%
CN(C)c1ccc(C(=O)c2ccc(N(C)C)cc2)cc1,-10%,-19%,6%,?,16%
N#C/C(=C\c1ccc(O)c(O)c1)C(=O)NCCCNC(=O)/C(C#N)=C/c1ccc(O)c(O)c1,nt,?,8%,10µM*,nt
CC[C@H](C)[C@H](NC(=O)[C@@H](N)Cc1ccc(O)cc1)C(=O)NCC(=O)N[C@@H](CO)C(=O)N[C@@H](CCCN=C(N)N)C(N)=O,-8%,nt,nt,nt,15%
O=c1[nH]c(O)c(N=Nc2cc([N+](=O)[O-])ccc2O)c(=O)[nH]1,-4%,-17%,-5%,14µM*,-16%
C=C1C(=O)O[C@@H]2C[C@@H](C)[C@@H]3C4OC4C(=O)[C@@]3(C)[C@@H](O)[C@H]12 (some centres not stated),4µM*,-10%,7.9µM*,13µM*,2.8µM*
N#CC(C#N)=NNc1ccc(S(N)(=O)=O)cc1,-8%,-27%,-9%,10µM*,7%
O=C(N/N=C/c1c(O)n(-c2ccccc2)c(=S)[nH]c1=O)c1ccccc1,4%,15%[0.0958 µM],4%[0.0958 µM],nt,7.9µM*
Cc1ccc(N2C(=O)NC(=O)/C(=C\C=C\c3ccco3)C2=O)cc1C,7.1µM*,-14%,?,13µM*,13µM*
C[C@@H]1C[C@H](C)C[C@H](C)[C@@H](O)CC(=O)O[C@H]([C@H]2CCC[C@H]2C(=O)O)C/C=C/C=C(/C#N)[C@H](O)[C@@H](C)C1,?,nt,nt,nt,0.028µM*
Cc1ccc2c(c1)C1(CCN(CCc3nc(-c4ccccc4)oc3C)CC1)OC(=O)N2,-26%,nt,nt,nt,28%
C=C1C(=O)O[C@@H]2C[C@@H](C)[C@@H]3C=CC(=O)[C@@]3(C)[C@@H](OC(=O)CC(=O)O[C@H]3[C@@H]4C(=C)C(=O)O[C@@H]4C[C@@H](C)[C@@H]4C=CC(=O)[C@]43C)[C@H]12,0.63µM*,-18%,8.9µM*,2.8µM*,1.1µM*
Cc1cccc(N2C(=O)CC(=O)NC2=O)c1,0%,-13%,-10%,?,-18%
Cc1[nH]cnc1CCN,-6%,-10%,-4%,-13%,-21%
Cc1ccccc1-n1c(O)c(/C=N/NC(=O)c2ccccc2O)c(=O)[nH]c1=S,-1%,-14%,?,?,?
C=C(C=O)C[C@@H]1C[C@H](O)C2OC3C[C@]4(C)OC5/C=C\CC6OC7C(CC=CCC6OC5CCCC4OC3CC2O1)OC1CC2OC3CC(=O)OC3C[C@@H](C)C[C@@]2(C)OC1C[C@@H]7C (some centres not stated),-5%,-15%,4µM*,3.5µM*,?
